Inconclusive results are not listed. Activity calls are given as the source filed them. Calls come from the whole dose curve.
Assay: qHTS assay for small molecules that induce genotoxicity in human embryonic kidney cells expressing luciferase-tagged ATAD5 - cell viability (AID 651634); note: nearly all actives have a fitted effect of over 25% in size
Conditions: HEK293T ATAD5-luc cells viability, CellTiter-Fluor, 15.5 h; series mostly up to 83.3 µM; activity, negative = cytotoxicity: at the top concentration
Excerpt: National Center for Advancing Translational Sciences [NCATS]
NIH Chemical Genomics Center [NCGC]
U.S. Environmental Protection Agency [EPA]
National Institutes of Environmental Health Sciences [NIEHS]
National Toxicology Program [NTP]
U.S. Food and Drug Administration [FDA]
Enhanced Level of Genome Instability Gene 1 (ELG1; human ATAD5) protein levels increase in response to various types of DNA damage. Using a luciferase reporter-gene tagged with ElG1, a cell-based assay [developed by Kyungjae Myung, NHGRI, NIH] was used to measure the induction of ATAD5 in human embryonic kidney cells (HEK293T). So, increase in luciferase activity can be used to identify the compounds that cause genetic stress. In addition to genotoxicity, these cells were also used to test for cytotoxicity by measuring the protease activity within live cells.
Tox21 Assay Protocol Summary:
For cytotoxicity screening, 2,000 cells in 5 uL/well were dispensed into white, solid-bottom 1536-well plates using a Multidrop Combi (Thermo Scientific) dispenser. Following transfer of 23 nL compound or DMSO vehicle by a pin tool, the plates were incubated 15.5 hr at 37C and 5% CO2. 1 ul CellTiter-Fluor reagent (Promega, Madison, WI) was then added to each plate and following 30 min incubation at 37C, fluorescence intensity was quantified on a ViewLux CCD-based plate reader.
In the case of `CCCCCCC(=O)O[C@H]1CC[C@H]2[C@@H]3CC[C@H]4CC(=O)C=C(C)[C@]4(C)[C@H]3CC[C@]12C`, the “activity, negative = cytotoxicity” value is reported as 9.72% (inactive). With `CC[C@H]1[C@@H]2C[C@H]3[C@@H]4N(C)c5ccccc5[C@]45C[C@@H](C2[C@H]5O)N3[C@@H]1O` (stereo not given in full) the “activity, negative = cytotoxicity” value was -11.6% [at 39.1 µM] (inactive). For `CCC(N)Cc1c[nH]c2ccccc12` (stereo not given), the Potency was “inactive”. In the case of `c1ccccc1`, the “activity, negative = cytotoxicity” value is reported as -18.8% (inactive). For `CC(C)(O)[C@@H]1[C@H]2OC(=O)[C@@H]1[C@]1(O)C[C@H]3O[C@]34C(=O)O[C@H]2[C@]14C`, the Potency was “inactive”. For `COC(=O)[C@]12CCC(C)(C)C[C@H]1[C@H]1C(=O)C=C3[C@@]4(C)C=C(C#N)C(=O)C(C)(C)[C@@H]4CC[C@@]3(C)[C@]1(C)CC2`, the Potency was 2980 nM (active). For `CC(=O)OC1CN2CCC1CC2` (stereo not given), the “activity, negative = cytotoxicity” value was 7.35% (inactive). In the case of `COC(COC(N)=O)C1=C(N2CC2)C(=O)C(C)=C(N2CC2)C1=O` (stereo not given), the “activity, negative = cytotoxicity” value is reported as -15.8% (inactive). In the case of `C#CCN1CC(=O)N(COC(=O)C2C(C=C(C)C)C2(C)C)C1=O` (stereo not given), the “activity, negative = cytotoxicity” value is reported as 26.6% (inactive). With `C[C@@H](Cc1ccccc1)NCCC(c1ccccc1)c1ccccc1` the “activity, negative = cytotoxicity” value was -9.36% [at 39.1 µM] (inactive). In the case of `C[C@H]1[C@H]2Cc3ccc(O)cc3[C@]1(C)CCN2CCc1ccccc1`, the “activity, negative = cytotoxicity” value is reported as -9.92% (inactive). For `Cc1cccc(C(C)c2cnc[nH]2)c1C` (stereo not given), the “activity, negative = cytotoxicity” value was 21.2% (inactive). In the case of `CC(=O)O[C@H]1C[C@H](O[C@H]2[C@@H](O)C[C@H](O[C@H]3[C@@H](O)C[C@H](O[C@H]4CC[C@@]5(C)[C@H](CC[C@@H]6[C@@H]5C[C@@H](O)[C@]5(C)[C@@H](C7=CC(=O)OC7)CC[C@]65O)C4)O[C@@H]3C)O[C@@H]2C)O[C@H](C)[C@H]1O[C@@H]1O[C@H](CO)[C@@H](O)[C@H](O)[C@H]1O`, the Potency is reported as 168 nM (active). For `[H+].[H+].[Hg+2].[O-]B([O-])[O-].[c-]1ccccc1`, the Potency was 9440 nM (active). For `COc1ccc2c3c1O[C@H]1[C@@H](O)C=C[C@H]4[C@@H](C2)NCC[C@@]341`, the Potency was “inactive”. For `CNC(C)Cc1ccccc1` (stereo not given), the “activity, negative = cytotoxicity” value was 6.77% (inactive). For `CN(C)[C@H](Cc1ccccc1)c1ccccc1`, the “activity, negative = cytotoxicity” value was -3.71% (inactive). For `CC(N)Cc1ccc(O)cc1` (stereo not given), the “activity, negative = cytotoxicity” value was 4.47% (inactive). With `CCNC1(c2cccs2)CCCCC1=O` (stereo not given) the “activity, negative = cytotoxicity” value was -5.92% [at 39.1 µM] (inactive). For `Clc1ccccc1-c1ccccc1Cl`, the “activity, negative = cytotoxicity” value was 7.64% [at 95.3 µM] (inactive). With `CN1[C@@H]2CC[C@H]1CC(OC1c3ccccc3CCc3ccccc31)C2` (stereo not given in full) the “activity, negative = cytotoxicity” value was 10.2% [at 39.1 µM] (inactive). In the case of `CCN1C[C@]2(COC)[C@H](O)C[C@H](OC)[C@@]34[C@@H]5C[C@@]6(O)[C@H](OC(=O)c7ccccc7)[C@@H]5[C@@](OC(C)=O)([C@@H]([C@H](OC)[C@H]23)[C@@H]14)[C@@H](O)[C@@H]6OC`, the “activity, negative = cytotoxicity” value is reported as 11.8% (inactive). With `O=c1[nH]cc(N(CCCl)CCCl)c(=O)[nH]1` the “activity, negative = cytotoxicity” value was 16.7% (inactive). With `CCOC(=O)C1(c2ccccc2)CCCN(C)CC1` (stereo not given) the “activity, negative = cytotoxicity” value was 8.98% (inactive). For `COc1cc(OC)c(OC)cc1C=O`, the “activity, negative = cytotoxicity” value was 16.3% (inactive). For `CCC1(c2cnc[nH]2)Cc2ccccc2C1`, the Potency was “inactive”. In the case of `C[C@H]1CC[C@]2(NC1)O[C@H]1C[C@H]3[C@@H]4CC[C@H]5C[C@@H](O)CC[C@]5(C)[C@H]4CC[C@]3(C)[C@H]1[C@@H]2C`, the “activity, negative = cytotoxicity” value is reported as 6.22% (inactive). For `OCC(c1ccc(Cl)cc1)c1ccc(Cl)cc1`, the “activity, negative = cytotoxicity” value was 12.2% (inactive). In the case of `O=C1CN(O)C(c2ccccc2)=c2cc(Cl)ccc2=N1`, the “activity, negative = cytotoxicity” value is reported as 13.5% (inactive). In the case of `CCc1cc(OC)c(C[C@@H](C)N)cc1OC`, the “activity, negative = cytotoxicity” value is reported as 8.11% [at 95.3 µM] (inactive). In the case of `O=C(O)/C=C\C(=O)O`, the Potency is reported as “inactive”. With `CCCCCc1cc(O)c2c(c1)OC(C)(C)[C@@H]1CCC(C)=C[C@@H]21` the “activity, negative = cytotoxicity” value was -29.3% (inactive). In the case of `O=C(CCl)c1ccc(Oc2ccc(C(=O)CCl)cc2)cc1`, the “activity, negative = cytotoxicity” value is reported as 9.71% (inactive). In the case of `CC1(C)S[C@@H]2[C@H](N)C(=O)N2[C@H]1C(=O)O`, the “activity, negative = cytotoxicity” value is reported as 13% [at 39.1 µM] (inactive). In the case of `Cc1ccccc1-n1c(CF)nc2ccc(N)cc2c1=O`, the “activity, negative = cytotoxicity” value is reported as -6.04% (inactive). For `CCNCC(O)c1cccc(O)c1` (stereo not given), the “activity, negative = cytotoxicity” value was 12.6% [at 39.1 µM] (inactive). With `O[C@H]1[C@H]2[C@H](O)CCCN2C[C@H]1O` the “activity, negative = cytotoxicity” value was 5.43% (inactive). For `c1cc2c(c(NC3=NCCN3)c1)CCCC2`, the “activity, negative = cytotoxicity” value was 17.4% (inactive). For `c1ccc(C2(c3ccccc3)CC2C2=NCCN2)cc1` (stereo not given), the “activity, negative = cytotoxicity” value was 5.72% (inactive). For `C[C@@H](Cc1ccccc1)N(C)C`, the “activity, negative = cytotoxicity” value was 16.2% (inactive).
% is set by controls: 0 for no effect and ±100 for the full control effect; potency is the fitted concentration of half-maximal effect.
